Counter-ions that a name gives are not always drawn.
What follows are compounds tested on Saccharomyces cerevisiae (assay: fraction of cells in G1 phase (DNA content, flow cytometry); higher = more cells with unreplicated DNA (G1 delay)). Settings: temperature: 30 C; YPD; BY4741 PDR5+ SNQ2+; drug added to: actively dividing cells; 4.33 h.
Protocol: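 S. cerevisiae cultures in YPD at 30°C were treated with each drug of the Enzo FDA-approved library at 20 µg/ml (final µM given per drug). Cells were fixed after 6–7 h (S1) or 6 h (S2), or after 4.33 h for BY4741 (S3), then stained with SYTOX Green. %G1 is the Dean-Jett-Fox G1 peak area divided by the G1+G2/M peak areas, written as a fraction and averaged over at least two independent experiments. DMSO reference: mean ~0.49; >0.60 is called High G1 and <0.3876 Low G1. Scale: lower means mitotic delay.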

| SMILES | fraction of cells in G1 phase |
| --- | --- |
| CO[C@@]12[C@H](COC(N)=O)C3=C(C(=O)C(C)=C(N)C3=O)N1C[C@@H]1N[C@@H]12 [Mitomycin c] (59.8203 µM) | 0.399 |

Same assay, conditions: temperature: 30 C; YPD; JTY2953 pdr5 snq2 (sensitized); drug added to: cultures diluted from stationary phase; 6-7 h

| SMILES | fraction of cells in G1 phase |
| --- | --- |
| O=C(O)CCC(=O)c1ccc(-c2ccccc2)cc1 [Fenbufen] (78.6509 µM) | 0.572 |
| Cc1ncc([N+](=O)[O-])n1CCO [Metronidazole] (116.852 µM) | 0.422 |
| O=c1[nH]c(=O)n([C@H]2C[C@H](O)[C@@H](CO)O2)cc1I [Idoxuridine] (56.4808 µM) | 0.515 |
| NCCC(O)(P(=O)(O)O)P(=O)(O)O [Pamidronic acid] (85.0806 µM) | 0.476 |
| CO[C@@]12[C@H](COC(N)=O)C3=C(C(=O)C(C)=C(N)C3=O)N1C[C@@H]1N[C@@H]12 [Mitomycin c] (59.8203 µM) | 0.273 |
| CC(N/C(=N\C#N)Nc1ccncc1)C(C)(C)C (centres undefined) [Pinacidil] (81.5229 µM) | 0.51 |
| CCN(CC)CCNC(=O)c1cc(Cl)c(N)cc1OC [Metoclopramide HCl] (66.7104 µM) | 0.493 |
| CC(=O)[C@H]1CC[C@H]2[C@@H]3CC=C4C[C@@H](O)CC[C@]4(C)[C@H]3CC[C@]12C [Pregnenolone] (63.1936 µM) | 0.586 |
| O=C(O)Cc1sc(-c2ccccc2)nc1-c1ccc(Cl)cc1 [Fentiazac] (60.6414 µM) | 0.533 |
| CO[C@H]1C[C@H](O[C@H]2[C@H](C)[C@@H](O[C@@H]3O[C@H](C)C[C@H](N(C)C)[C@H]3OC(C)=O)[C@@H](C)C[C@@]3(CO3)C(=O)[C@H](C)[C@@H](OC(C)=O)[C@@H](C)[C@@H](C)OC(=O)[C@@H]2C)O[C@@H](C)[C@@H]1OC(C)=O [Troleandomycin] (24.5704 µM) | 0.489 |
| Cc1ccccc1C(OCCN(C)C)c1ccccc1 (centres undefined) [Orphenadrine citrate] (43.3369 µM) | 0.522 |
| COc1ccccc1OCC(O)CN1CCN(CC(=O)Nc2c(C)cccc2C)CC1 (centres undefined) [Ranolazine 2HCl] (46.7783 µM) | 0.445 |
| CCC[C@@H]1C[C@@H](C(=O)N[C@@H]([C@H]2O[C@H](SC)[C@H](O)[C@@H](O)[C@H]2O)[C@@H](C)O)N(C)C1 [Lincomycin] (49.195 µM) | 0.539 |
| CCCCn1c(=O)c2c(ncn2CC(C)=O)n(CCCC)c1=O [Denbufylline] (62.423 µM) | 0.517 |
| C[C@H]1C[C@H]2[C@@H]3CCC4=CC(=O)C=C[C@]4(C)[C@@]3(F)[C@@H](O)C[C@]2(C)[C@@]1(O)C(=O)CO [Betamethasone] (39.6353 µM) | 0.508 |
| CN(C)CCCC1(c2ccc(F)cc2)OCc2cc(C#N)ccc21 (centres undefined) [Citalopram] (61.652 µM) | 0.454 |
| COc1cc2c3cc1Oc1cc(ccc1O)C[C@@H]1c4c(cc(OC)c(O)c4Oc4ccc(cc4)C[C@@H]3N(C)CC2)CC[N+]1(C)C [Tubocurarine Cl  (+)] (32.8004 µM) | 0.464 |
| COc1c(C)c2c(c(O)c1C/C=C(\C)CCC(=O)OCCN1CCOCC1)C(=O)OC2 [Mycophenolate mofetil] (46.1355 µM) | 0.513 |
| CC[C@H]1OC(=O)[C@H](C)[C@@H](O[C@H]2C[C@@](C)(OC)[C@@H](O)[C@H](C)O2)[C@H](C)[C@@H](O[C@@H]2O[C@H](C)C[C@H](N(C)C)[C@H]2O)[C@](C)(OC)C[C@@H](C)C(=O)[C@H](C)[C@@H](O)[C@]1(C)O [Clarithromycin] (26.7389 µM) | 0.489 |

| SMILES | fraction of cells in G1 phase |
| --- | --- |
| CCN1CCN(C(=O)N[C@@H](C(=O)N[C@@H]2C(=O)N3[C@@H]2SC(C)(C)[C@@H]3C(=O)O)c2ccccc2)C(=O)C1=O [Piperacillin] (38.6425 µM) | 0.462 |
| Cc1cnc(C(=O)NCCc2ccc(S(=O)(=O)NC(=O)NC3CCCCC3)cc2)cn1 [Glipizide] (44.8889 µM) | 0.577 |
| CC(C)(C)NC[C@H](O)COc1nsnc1N1CCOCC1 [Timolol maleate (s)] (63.2061 µM) | 0.499 |
| COCCc1ccc(OCC(O)CNC(C)C)cc1 (centres undefined) [Metoprolol tartrate] (74.8023 µM) | 0.491 |
| COc1cc2c(cc1OC)C(=O)C(CC1CCN(Cc3ccccc3)CC1)C2 (centres undefined) [Donepezil HCl] (48.0769 µM) | 0.515 |
| CN(C)CCC[C@@]1(c2ccc(F)cc2)OCc2cc(C#N)ccc21 [Escitalopram] (61.652 µM) | 0.496 |
| CO[C@H]1/C=C/O[C@@]2(C)Oc3c(C)c(O)c4c(O)c(c(/C=N/N5CCN(C)CC5)c(O)c4c3C2=O)NC(=O)/C(C)=C\C=C\[C@H](C)[C@H](O)[C@@H](C)[C@@H](O)[C@@H](C)[C@H](OC(C)=O)[C@@H]1C [Rifampicin] (24.3025 µM) | 0.502 |
| N=c1nc(N2CCCCC2)cc(N)n1O [Minoxidil] (95.5782 µM) | 0.522 |
| CC(C)C[C@H](NC(=O)[C@@H](COC(C)(C)C)NC(=O)[C@H](Cc1ccc(O)cc1)NC(=O)[C@H](CO)NC(=O)[C@H](Cc1c[nH]c2ccccc12)NC(=O)[C@H](Cc1cnc[nH]1)NC(=O)[C@@H]1CCC(=O)N1)C(=O)N[C@@H](CCCNC(=N)N)C(=O)N1CCC[C@H]1C(=O)NNC(N)=O [Goserelin acetate] (15.755 µM) | 0.485 |
| CO[C@H](C(=O)[C@@H](O)[C@@H](C)O)[C@@H]1Cc2cc3cc(O[C@H]4C[C@@H](O[C@H]5C[C@@H](O)[C@H](O)[C@@H](C)O5)[C@H](O)[C@@H](C)O4)c(C)c(O)c3c(O)c2C(=O)[C@H]1O[C@H]1C[C@@H](O[C@H]2C[C@@H](O[C@H]3C[C@](C)(O)[C@H](O)[C@@H](C)O3)[C@@H](O)[C@@H](C)O2)[C@H](O)[C@@H](C)O1 [Plicamycin] (18.4303 µM) | 0.513 |
| CCOC(=O)/C=C(C)/C=C/C=C(C)/C=C/c1c(C)cc(OC)c(C)c1C [Etretinate] (56.4185 µM) | 0.557 |
| COc1ccc2[nH]cc(CCNC(C)=O)c2c1 [Melatonin] (86.1012 µM) | 0.529 |
| CCn1cc(C(=O)O)c(=O)c2cc(F)c(N3CCNCC3)nc21 [Enoxacin] (62.4364 µM) | 0.512 |
| COC(=O)N/N=C/c1c[n+]([O-])c2ccccc2[n+]1[O-] [Carbadox] (76.2699 µM) | 0.414 |
| C[C@H]1COc2c(N3CCN(C)CC3)c(F)cc3c(=O)c(C(=O)O)cn1c23 [Levofloxacin HCl] (55.344 µM) | 0.471 |
| CCN1CCC[C@H]1CNC(=O)c1cc(S(N)(=O)=O)ccc1OC [Sulpiride s (-)] (58.5768 µM) | 0.482 |
| CN(C)c1nc(N(C)C)nc(N(C)C)n1 [Altretamine] (95.1095 µM) | 0.49 |
| C[C@@H](O)[C@H]1C(=O)N2C(C(=O)O)=C(SCCNC=N)C[C@H]12 [Imipenem] (66.8112 µM) | 0.486 |
| CC#C[C@]1(O)CC[C@H]2[C@@H]3CCC4=CC(=O)CCC4=C3[C@@H](c3ccc(N(C)C)cc3)C[C@@]21C [Mifepristone] (46.5541 µM) | 0.469 |

— the supplement of paper PMC3342239
